Data taken from PubChem BioAssay (EPA / NIEHS).
Activity calls are given as the source filed them. The calls were made as follows: active = hit-call score of the fitted dose curve at least 0.9, where 1 is the maximum; inactive = score below 0.9.

Key:
Conditions in all cases: mRNA level, 48 h; actives raise or lower the signal
[1] = read-out: Alkaline Phosphatase, Placental (ALPP) gene, ALPP (gene 250); assay: LTEA_HepaRG_ALPP: Life Technologies and Expression Analysis (LTEA) Assay for Alkaline Phosphatase, Placental (ALPP) gene using HepaRG (AID 2283468);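 as to AC50: differentiated human HepaRG liver cells in serum-free induction medium; ALPP transcript by TaqMan qRT-PCR normalized to ACTB GAPDH and POLR2A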
Outline: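 HepaRG, 48 h plating then 48 h dosing, serum-free induction medium, 0.5% DMSO. 8 conc, half-log, max 100 uM, duplicates. Endpoint: ALPP transcript by qRT-PCR, housekeeping-normalized; gain or loss fitted vs DMSO.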

[2] = read-out: Bcl-2 (BAD) gene, BAD (gene 572); assay: LTEA_HepaRG_BAD: Life Technologies and Expression Analysis (LTEA) Assay for Bcl-2 (BAD) gene using HepaRG (AID 2283469)
Outline: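 Activity values reflect up- or down-regulation of BAD mRNA in human HepaRG hepatic cells treated 48 h in serum-free medium, with eight-point half-log dosing capped at 100 uM and 0.5% DMSO vehicle.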

[3] = read-out: Bcl-2 (BAX) gene, BAX (gene 581); assay: LTEA_HepaRG_BAX: Life Technologies and Expression Analysis (LTEA) Assay for Bcl-2 (BAX) gene using HepaRG (AID 2283470)
Outline: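 Cells were thawed, plated for 48 h, moved to serum-free induction medium and dosed for 48 h (highest concentration 100 uM, half-log steps, 0.5% DMSO). Total RNA was then analysed for BAX expression by qRT-PCR.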

[4] = read-out: adenosine kinase (ADK) gene, ADK (gene 132); assay: LTEA_HepaRG_ADK: Life Technologies and Expression Analysis (LTEA) Assay for adenosine kinase (ADK) gene using HepaRG (AID 2283471)
Outline: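 Differentiated HepaRG cells dosed 48 h in serum-free induction medium, 0.5% DMSO vehicle, eight half-log concentrations from 100 uM, in duplicate. ADK mRNA by TaqMan qRT-PCR normalised to ACTB, GAPDH, POLR2A; bidirectional fit versus DMSO.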

[5] = read-out: Alpha-fetoprotein (AFP) gene, AFP (gene 174); assay: LTEA_HepaRG_AFP: Life Technologies and Expression Analysis (LTEA) Assay for Alpha-fetoprotein (AFP) gene using HepaRG (AID 2283472)
Outline: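 Chemicals were tested on differentiated HepaRG cells for 48 hours at eight concentrations up to 100 uM, with 0.5% DMSO as vehicle. AFP expression was then quantified by qRT-PCR and analyzed for gain or loss relative to DMSO.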

BCL2L11 (gene 10018) = assay: LTEA_HepaRG_BCL2L11: Life Technologies and Expression Analysis (LTEA) Assay for Bcl-2 (BCL2L11) gene using HepaRG (AID 2283473)
Outline: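 Read-out is BCL2L11 transcript level by qRT-PCR, normalized to three housekeeping genes and fitted bidirectionally against 0.5% DMSO vehicle. HepaRG cells received chemicals for 48 h in serum-free induction medium, 100 uM down in half-log dilutions.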

[6] = read-out: Apoptosis regulator Bcl-2 (Homo sapiens) (UniProt P10415); assay: LTEA_HepaRG_BCL2: Life Technologies and Expression Analysis (LTEA) Assay for Bcl-2 gene using HepaRG (AID 2283475)
Outline: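 Plated human HepaRG cells are exposed to test chemicals for 48 h across eight concentrations from 100 uM downward in half-log steps (0.5% DMSO). BCL2 expression is then measured by qRT-PCR with housekeeping normalisation and fitted bidirectionally against vehicle.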

[7] = read-out: Bcl-2 (BID) gene, BID (gene 637); assay: LTEA_HepaRG_BID: Life Technologies and Expression Analysis (LTEA) Assay for Bcl-2 (BID) gene using HepaRG (AID 2283476)
Outline: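 Cells are plated, cultured 48 h, switched to serum-free induction medium, then dosed 48 h (100 uM top, half-log steps, 0.5% DMSO). RNA is isolated and BID expression read by qRT-PCR.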

Caspase-3 (Homo sapiens) = Caspase-3 (Homo sapiens) (UniProt P42574); assay: LTEA_HepaRG_CASP3: Life Technologies and Expression Analysis (LTEA) Assay for cysteine-aspartic acid protease (CASP3) using HepaRG (AID 2283477)
Outline: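 Read-out is CASP3 mRNA level by TaqMan qRT-PCR in human HepaRG cells after 48 h chemical exposure. Eight half-log concentrations topping at 100 uM were tested in 0.5% DMSO; gain or loss was fitted relative to DMSO.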

[8] = read-out: Apolipoprotein A-V (APOA5) gene, APOA5 (gene 116519); assay: LTEA_HepaRG_APOA5: Life Technologies and Expression Analysis (LTEA) Assay for Apolipoprotein A-V (APOA5) gene using HepaRG (AID 2283474)
Outline: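 Readout is APOA5 transcript level by qRT-PCR on Fluidigm dynamic arrays, normalized to three housekeeping genes. HepaRG cultures received chemicals for 48 h at up to 100 uM (half-log steps, 0.5% DMSO), with gain or loss scored relative to DMSO.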

Measured: AC50

Chain of Apoptosis regulator Bcl-2 (Homo sapiens) (P10415 whole entry, looked up): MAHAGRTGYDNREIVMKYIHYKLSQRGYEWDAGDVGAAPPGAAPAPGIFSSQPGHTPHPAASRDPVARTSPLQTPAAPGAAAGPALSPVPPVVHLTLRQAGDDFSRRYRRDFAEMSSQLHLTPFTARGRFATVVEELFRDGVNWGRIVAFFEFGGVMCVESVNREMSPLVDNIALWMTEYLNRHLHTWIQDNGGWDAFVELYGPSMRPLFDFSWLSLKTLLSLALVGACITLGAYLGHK
Chain of Caspase-3 (Homo sapiens) (P42574 whole entry, looked up): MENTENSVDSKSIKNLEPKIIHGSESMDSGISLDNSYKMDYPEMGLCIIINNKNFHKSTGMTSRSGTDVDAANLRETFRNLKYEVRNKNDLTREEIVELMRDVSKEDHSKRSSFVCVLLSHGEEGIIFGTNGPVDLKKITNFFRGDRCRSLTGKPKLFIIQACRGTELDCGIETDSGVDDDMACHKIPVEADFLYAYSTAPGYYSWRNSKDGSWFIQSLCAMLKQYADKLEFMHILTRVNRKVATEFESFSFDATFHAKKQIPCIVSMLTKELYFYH

O=C(OCCOCCOC(=O)c1ccccc1)c1ccccc1
inactive: [1] | [2] | [3] | [4] | [5] | BCL2L11 (gene 10018) | [6] | [7] | Caspase-3 (Homo sapiens)

CCCCOCCO
inactive: [1] | [2] | [3] | [4] | BCL2L11 (gene 10018) | [8] | [6] | [7] | Caspase-3 (Homo sapiens)

NC(=O)N1C(=O)C(C(=O)c2cc(Cl)cs2)c2cc(F)c(Cl)cc21 (stereo not given)
active: [1] 50 µM | [4] 17.5 µM | [8] 35.1 µM | [6] 50 µM | Caspase-3 (Homo sapiens) 19.1 µM
inactive: [2] | [3] | BCL2L11 (gene 10018) | [7]

CC(=O)NC1(c2cccc(F)c2)CCN(CC[C@@]2(c3ccc(Cl)c(Cl)c3)CN(c3ccccc3)C(=O)CO2)CC1
inactive: [2] | [3] | [4] | [8] | [6] | [7] | Caspase-3 (Homo sapiens)
active: [1] 19.6 µM | BCL2L11 (gene 10018) 59.6 µM

CC1=C(/C=C/C(C)=C/C=C/C(C)=C/C(=O)O)C(C)(C)CCC1
active: [3] 20.4 µM
inactive: [1] | [2] | [4] | BCL2L11 (gene 10018) | [6] | [7] | Caspase-3 (Homo sapiens)

CC(C)(C)c1ccc(O)c(C(C)(C)C)c1
inactive: [1] | [2] | [3] | [4] | BCL2L11 (gene 10018) | [7] | Caspase-3 (Homo sapiens)
active: [6] 0.123 µM

c1ccc2c(c1)ccc1ccccc12
inactive: [1] | [2] | [3] | [4] | BCL2L11 (gene 10018) | [6] | [7] | Caspase-3 (Homo sapiens)

OCCC(F)(F)C(F)(F)C(F)(F)C(F)(F)C(F)(F)C(F)(F)F
inactive: [1] | [2] | [3] | [4] | BCL2L11 (gene 10018) | [6] | [7] | Caspase-3 (Homo sapiens)

Cc1oc(-c2ccccc2)nc1CCOc1ccc(C[C@H](Nc2ccccc2C(=O)c2ccccc2)C(=O)O)cc1
inactive: [2] | [3] | [6]
active: [1] 26.1 µM | [4] 30.5 µM | BCL2L11 (gene 10018) 84.6 µM | [7] 75.6 µM | Caspase-3 (Homo sapiens) 32.7 µM

CCCCC(CC)COC(=O)CCCCC(=O)OCc1ccccc1 (stereo not given)
inactive: [1] | [3] | [4] | BCL2L11 (gene 10018) | [8] | [6] | [7] | Caspase-3 (Homo sapiens)

CCOC(=O)CC(O)(CC(=O)OCC)C(=O)OCC
inactive: [1] | [2] | [3] | [4] | BCL2L11 (gene 10018) | [6] | [7] | Caspase-3 (Homo sapiens)

C#C[C@]1(O)CC[C@H]2[C@@H]3CCC4=CC(=O)CC[C@@H]4[C@H]3CC[C@@]21C
active: [1] 10.1 µM | [4] 9.92 µM | [8] 9.92 µM
inactive: [2] | [3] | BCL2L11 (gene 10018) | [6] | [7] | Caspase-3 (Homo sapiens)

CC(C)(C)c1cccc(C(C)(C)C)c1O
inactive: [1] | [2] | [3] | [4] | BCL2L11 (gene 10018) | [6] | [7] | Caspase-3 (Homo sapiens)

CCCCCCCCCCCCN1CCCC1=O
inactive: [1] | [2] | [3] | [4] | BCL2L11 (gene 10018) | [6] | [7] | Caspase-3 (Homo sapiens)

c1ccc2c(c1)Cc1ccccc1-2
inactive: [1] | [2] | [3] | [4] | BCL2L11 (gene 10018) | [6] | [7] | Caspase-3 (Homo sapiens)

OC1CCC(C2CCCCC2)CC1 (stereo not given)
inactive: [1] | [2] | [3] | [4] | BCL2L11 (gene 10018) | [6] | [7] | Caspase-3 (Homo sapiens)

CCCCC(CC)COC(=O)CCCCC(=O)OCC(CC)CCCC (stereo not given)
inactive: [1] | [2] | [3] | [4] | BCL2L11 (gene 10018) | [6] | [7] | Caspase-3 (Homo sapiens)

C[C@@H]1C[C@H]2[C@@H]3CCC4=CC(=O)C=C[C@]4(C)[C@@]3(F)[C@@H](O)C[C@]2(C)[C@@]1(O)C(=O)COP(=O)(O)O
inactive: [1] | [2] | [3] | [4] | BCL2L11 (gene 10018) | [6] | [7] | Caspase-3 (Homo sapiens)

CC(C)(C)c1cc(C(C)(C)C)c(O)c(C(C)(C)C)c1
inactive: [1] | [2] | [3] | [4] | BCL2L11 (gene 10018) | [6] | [7] | Caspase-3 (Homo sapiens)

O=c1c(-c2ccc(O)cc2)coc2cc(O)ccc12
inactive: [1] | [2] | [3] | [4] | BCL2L11 (gene 10018) | [6] | [7] | Caspase-3 (Homo sapiens)

CCCCCCCCCCCCc1ccccc1S(=O)(=O)O
inactive: [2] | [4] | BCL2L11 (gene 10018) | [7] | Caspase-3 (Homo sapiens)
active: [1] 91.6 µM | [3] 50 µM | [6] 50 µM

Oc1cccc(O)c1
inactive: [1] | [2] | [3] | [4] | BCL2L11 (gene 10018) | [6] | [7] | Caspase-3 (Homo sapiens)

O=C(O)Cc1cc(I)c(Oc2cc(I)c(O)c(I)c2)c(I)c1
active: [1] 13.6 µM | [4] 45.7 µM | [6] 21.7 µM
inactive: [2] | [3] | BCL2L11 (gene 10018) | [7] | Caspase-3 (Homo sapiens)

CCc1ccc(CCOc2ccc(CC3SC(=O)NC3=O)cc2)nc1 (stereo not given)
active: [1] 38.2 µM | [6] 72.6 µM
inactive: [2] | [3] | [4] | BCL2L11 (gene 10018) | [7] | Caspase-3 (Homo sapiens)

ClC1=C(Cl)C(Cl)(Cl)C(Cl)=C1Cl
inactive: [1] | [2] | [3] | [4] | BCL2L11 (gene 10018) | [6] | [7] | Caspase-3 (Homo sapiens)

C=C(C)C(=O)OCCC(F)(F)C(F)(F)C(F)(F)C(F)(F)C(F)(F)C(F)(F)F
inactive: [1] | [2] | [3] | [4] | BCL2L11 (gene 10018) | [6] | [7] | Caspase-3 (Homo sapiens)

Oc1cc2ccccc2c2ccccc12
inactive: [1] | [2] | [3] | [4] | BCL2L11 (gene 10018) | [6] | [7] | Caspase-3 (Homo sapiens)

CCCCCCCC(=O)O
active: Caspase-3 (Homo sapiens) 12.5 µM
inactive: [1] | [2] | [3] | [4] | BCL2L11 (gene 10018) | [6] | [7]

COC(=O)CCCCC(=O)OC
inactive: [1] | [2] | [3] | [4] | BCL2L11 (gene 10018) | [6] | [7] | Caspase-3 (Homo sapiens)

OC1CCCCC1
inactive: [1] | [2] | [3] | [4] | BCL2L11 (gene 10018) | [8] | [6] | [7] | Caspase-3 (Homo sapiens)

COCC(C)O (stereo not given)
inactive: [1] | [2] | [3] | [4] | BCL2L11 (gene 10018) | [6] | [7] | Caspase-3 (Homo sapiens)

CCN(CC)CCNc1ccc(CNC=O)c2sc3ccc(OC)cc3c(=O)c12
active: [4] 76.7 µM | BCL2L11 (gene 10018) 21.9 µM | Caspase-3 (Homo sapiens) 72.7 µM
inactive: [1] | [2] | [3] | [6] | [7]

CC[C@H](C)[C@@H](C(=O)O)n1sc2ccccc2c1=O
inactive: [1] | [2] | [3] | [4] | BCL2L11 (gene 10018) | [6] | [7] | Caspase-3 (Homo sapiens)
